PubChem BioAssay
Records with an inconclusive call do not appear. Some compounds were tested as several samples or in several runs, with calls that do not always agree. Calls of active or inactive are those of the source. Unless noted, the limit is not given here; nearly all actives have AC50 up to about 26 µM.

Tests used:
[1] = viability loss in pontine glioma line – cell-based, SU-DIPG-XVII, MIPE5.0, CellTiter-Glo, qHTS, dose response (AID 1347060); conditions: CellTiter-Glo ATP luminescence;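 as to AC50: cells exposed to compound for 48 hours before viability readout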
[2] = viability loss in pontine glioma line – cell-based, SU-DIPG-XIII, MIPE4.0, CellTiter-Glo, qHTS, dose response (AID 1347061; cut-off not given, nearly all actives have AC50 up to about 37 µM;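 also: cells exposed to compound for 48 hours before readout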); conditions: CellTiter-Glo ATP luminescence
[3] = viability loss in pontine glioma line – cell-based, JHH-DIPG-1, MIPE4.0, CellTiter-Glo, qHTS, dose response (AID 1347062; cut-off not given, nearly all actives have AC50 up to about 27 µM;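 as to AC50: cells exposed to compound for two days before readout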); conditions: JHH-DIPG-1 viability, CellTiter-Glo ATP luminescence
[4] = viability loss in pontine glioma line – cell-based, SU-DIPG-IV, MIPE4.0, CellTiter-Glo, qHTS, dose response (AID 1347063; cut-off not given, nearly all actives have AC50 up to about 30 µM;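 also: compound exposure lasted 48 hours before the viability readout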); conditions: CellTiter-Glo ATP luminescence
[5] = viability loss in pontine glioma line – cell-based, SU-DIPG-XIII, MIPE5.0, CellTiter-Glo, qHTS, dose response (AID 1347064; cut-off not given, nearly all actives have AC50 up to about 23 µM;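 as to AC50: cells exposed to compound for 48 hours before the viability read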); conditions: CellTiter-Glo ATP luminescence
[6] = viability loss in pontine glioma line – cell-based, SU-DIPG-XXV, MIPE5.0, CellTiter-Glo, qHTS, dose response (AID 1347065); conditions: CellTiter-Glo ATP luminescence;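 also: cells exposed to compound for 48 hours before ATP readout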
[7] = growth inhibition of DIPG cells – cell-based, MIPE4.0 library, CellTiter-Glo luminescence, qHTS (AID 1347066; cut-off not given, nearly all actives have AC50 up to about 30 µM;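 also: cells exposed to compound for 48 hours before readout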); conditions: SU-DIPG-VI viability, CellTiter-Glo ATP luminescence
[8] = JHH-DIPG-1 glioma cell viability, MIPE5.0 library, CellTiter-Glo luminescence, qHTS (AID 1347067); conditions: JHH-DIPG-1 glioma viability, CellTiter-Glo ATP luminescence;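 also: cells exposed to compound for 48 hours before readout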
[9] = growth inhibition of DIPG cells – cell-based, MIPE5.0 library, qHTS (AID 1347068; cut-off not given, nearly all actives have IC50 up to about 30 µM;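 as to IC50: cells exposed to compound for 48 hours before viability readout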); conditions: SU-DIPG-XXV viability
[10] = P. berghei load reduction in hepatocytes – cell-based, HepG2, luciferase luminescence, HepG2 viability, primary screen (AID 624349; in the data active = parasite load remaining mostly below about 12%, no sharp cut-off; inactive = mostly above about 10%;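 also: 100% = mean of DMSO negative control wells on the same plate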); conditions: P. berghei liver stage in HepG2, luciferase luminescence, concentration not given here; parasite load remaining: stronger effect = lower value; viability: measured here: HepG2 viability without parasites
[11] = system: Aerobactin synthetase IucA (Klebsiella pneumoniae); assay: inhibition of K. pneumoniae IucA enzyme – biochemical, Tocris library, absorbance (AID 1345561; call rule not given here;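 also: 100% = enzyme without compound and 0% = no enzyme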); conditions: purified IucA enzyme assay, absorbance (OD) read-out; stronger effect = lower value;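 tested at 8 µM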
[12] = viability loss with induced miR-34 in A549 – imaging, A549 dox-inducible miR-34, nuclei and caspase counts, primary screen (AID 1347080;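 active = compounds whose cell count with miR-34 switched on is under 0.7 times the count with it off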); conditions: A549 miR-34 inducible, Hoechst nuclei count, 48 h
[13] = galactose survival enhancers in mitochondrial complex I cybrids – cell-based, galactose medium, ATP luminescence, primary screen (AID 1645843;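 active = z-score of at least 1.8 in each of two replicates, scored against plate mean and spread of sample wells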;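 also: positive z means more ATP and so rescue of galactose-driven cybrid death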); conditions: complex I mutant cybrid cells, 72 h, stronger effect = higher value
[14] = stronger effect = lower value, cell number ratio, induced over uninduced
[15] = measured here: relative caspase fold change +Dox/-Dox
[16] = measured here: total cells with miR-34 induction, stronger effect = lower value
[17] = measured here: total cells without miR-34 induction

In the case of CC[C@@]1(O)C(=O)OCc2c1cc1n(c2=O)Cc2c-1nc1cc(F)c(C)c3c1c2[C@@H](N)CC3, the AC50 [1] is reported as 0.00235 µM (active).
In the case of C=CC(=O)N1CCc2ccc(-n3c(=O)ccc4cnc5ccc(-c6cnn(C)c6)cc5c43)cc21, the AC50 [1] is reported as 0.229 µM (active), the AC50 [2] is reported as 8.33 µM (active) and the AC50 [3] is reported as 7.43 µM (active). The AC50 [4] was 2.35 µM (active), the AC50 [5] was 0.0723 µM (active) and the AC50 [6] was 0.144 µM (active). The AC50 [7] was 3.72 µM (active) and the AC50 [8] was 1.15 µM (active).
With COC(=O)C[C@](O)(CCCC(C)(C)O)C(=O)O[C@@H]1C(OC)=CC23CCCN2CCc2cc4c(cc2[C@H]13)OCO4 (some centres not stated) the AC50 [1] was 0.0661 µM (active), the outcome [2] was “inactive” and the outcome [3] was “inactive”. The outcome [4] was “inactive”, the AC50 [5] was 0.118 µM (active) and the AC50 [6] was 0.0934 µM (active). The outcome [7] was “inactive”, the AC50 [8] was 0.332 µM (active) and the outcome [9] was “inactive”.
For COC(=O)C1=C(C)NC(c2ncc(F)cc2F)=N[C@H]1c1ccc(F)cc1Cl, the AC50 [1] was 23.5 µM (active).
For O=c1cc(N2CCOCC2)nc2c3ccccc3ccn12, the parasite load remaining [10] was 31.9% (inactive), the viability [10] was 94.8% and the remaining activity [11] was 126% (inactive). For the same compound, the fold change [12, 14] was 0.935 (inactive), the fold change [12, 15] was 1.52 and the cell count [12, 16] was 8560. The cell count [12, 17] was 9160 and the z-score [13] was 1.56 (inactive).
With CC1(C)SCCN(S(=O)(=O)c2ccc(OCC#CCO)cc2)[C@H]1C(=O)NO the outcome [1] was “inactive”, the outcome [2] was “inactive” and the outcome [3] was “inactive”. For the same compound, the outcome [4] was “inactive”, the outcome [5] was “inactive” and the outcome [6] was “inactive”. The outcome [7] was “inactive”, the outcome [8] was “inactive” and the outcome [9] was “inactive”.
For CC[C@@H](C)[C@H](NC(=O)[C@H](CC1CCCCC1)NC(=O)c1ccno1)C(=O)N1CCC2(CCc3ccccc32)CC1, the outcome [1] was “inactive”, the outcome [2] was “inactive” and the outcome [3] was “inactive”. The outcome [4] was “inactive”, the outcome [5] was “inactive” and the AC50 [6] was 11.8 µM (active). For the same compound, the outcome [7] was “inactive”, the outcome [8] was “inactive” and the outcome [9] was “inactive”.
In the case of COc1cc2c(Oc3ccc(-c4cnc(Nc5ccc(F)cc5)n(C)c4=O)cc3F)ccnc2cc1OCCCN1CCOCC1, the AC50 [1] is reported as 3.32 µM (active), the AC50 [2] is reported as 14.8 µM (active) and the AC50 [3] is reported as 18.7 µM (active). The AC50 [4] was 16.6 µM (active), the AC50 [5] was 3.72 µM (active) and the AC50 [6] was 2.09 µM (active). For the same compound, the AC50 [7] was 9.35 µM (active), the AC50 [8] was 9.34 µM (active) and the IC50 [9] was 6.61 µM (active).
For O=C1NC(=O)c2cc(Nc3ccc(F)cc3)c(Nc3ccc(F)cc3)cc21, the parasite load remaining [10] was 41.4% (inactive), the viability [10] was 70.7% and the remaining activity [11] was 103% (inactive). The fold change [12, 14] was 1.25 (inactive), the fold change [12, 15] was 0.934 and the cell count [12, 16] was 3220. The cell count [12, 17] was 2570 and the z-score [13] was -0.645 (inactive).
For CC(C)S(=O)(=O)c1ccc2nccc(Nc3ccc4scnc4c3)c2c1, the AC50 [1] was 16.6 µM (active).
With O=C(Nc1ccccc1Br)N[C@@H]1CCN(c2ccc(C(F)(F)F)cn2)C1 the outcome [1] was “inactive”, the outcome [2] was “inactive” and the outcome [3] was “inactive”. The outcome [4] was “inactive”, the outcome [5] was “inactive” and the outcome [6] was “inactive”. The outcome [7] was “inactive”, the outcome [8] was “inactive” and the outcome [9] was “inactive”.
In the case of CN(C)c1ccc2cc(C(=O)N[C@@H](CCCN=C(N)CCl)C(=O)NCc3ccccc3)ccc2c1, the AC50 [1] is reported as 8.33 µM (active), the AC50 [2] is reported as 16.6 µM (active) and the AC50 [3] is reported as 13.2 µM (active). For the same compound, the AC50 [4] was 7.43 µM (active), the AC50 [5] was 2.63 µM (active) and the AC50 [6] was 9.34 µM (active). For the same compound, the AC50 [7] was 16.6 µM (active) and the AC50 [8] was 8.33 µM (active).
For CN(C)C(=O)n1nnnc1Cc1ccc(-c2ccccc2)cc1, the remaining activity [11] was 82% (inactive), the fold change [12, 14] was 1.31 (inactive) and the fold change [12, 15] was 1.05. For the same compound, the cell count [12, 16] was 1840, the cell count [12, 17] was 1400 and the z-score [13] was -0.57 (inactive).
In the case of CC(C)C[C@H](CO)Nc1nc(S[C@@H](C)c2ccccc2)nc2nc(N)sc12, the outcome [1] is reported as “inactive”.
In the case of O=C(NC1CC1)c1cccc(-c2ccc3c(NC(=O)C4CC4)n[nH]c3c2)c1, the AC50 [1] is reported as 10.5 µM (active), the AC50 [2] is reported as 4.69 µM (active) and the AC50 [3] is reported as 9.35 µM (active). The AC50 [4] was 11.8 µM (active) and the AC50 [5] was 8.33 µM (active).
For O=C(CCCc1ccc(-c2ccccc2F)cc1)Nc1ccc(O)cc1, the parasite load remaining [10] was 21.2% (inactive), the viability [10] was 102% and the remaining activity [11] was 95.9% (inactive). For the same compound, the fold change [12, 14] was 1.05 (inactive), the fold change [12, 15] was 1.19 and the cell count [12, 16] was 2340. For the same compound, the cell count [12, 17] was 2220 and the z-score [13] was -0.66 (inactive).
For Cc1cc(C)c(CNC(=O)c2cc(-c3ccc(N4CCN(C)CC4)nc3)cc3c2c(C)cn3C(C)C)c(=O)[nH]1, the AC50 [1] was 20.9 µM (active), the outcome [1] was “inactive” and the outcome [5] was “inactive”. The AC50 [6] was 26.3 µM (active) and the outcome [9] was “inactive”.
With NS(=O)(=O)c1ccc(NC(=S)N2CCN(C/C=C/c3ccccc3)CC2)cc1 the outcome [1] was “inactive”.
In the case of CC(=O)NCC(=O)N1[C@@H]2CC[C@H]1c1ccc(Nc3ncc(C(F)(F)F)c(NC4CCC4)n3)cc12, the AC50 [1] is reported as 0.417 µM (active), the AC50 [2] is reported as 1.66 µM (active) and the AC50 [3] is reported as 5.9 µM (active). The AC50 [4] was 1.87 µM (active), the AC50 [5] was 0.661 µM (active) and the AC50 [6] was 0.186 µM (active). The AC50 [7] was 2.64 µM (active), the AC50 [8] was 1.86 µM (active) and the IC50 [9] was 0.833 µM (active).
With CO[C@H]1/C=C\C=C(\C)C(=O)NC2=CC(=O)C(NCCN(C)C)=C(C[C@@H](C)C[C@H](OC)[C@H](O)[C@@H](C)/C=C(/C)[C@@H]1OC(N)=O)C2=O the AC50 [1] was 0.0525 µM (active), the AC50 [2] was 0.0833 µM (active) and the AC50 [3] was 0.187 µM (active). For the same compound, the AC50 [4] was 0.0132 µM (active), the AC50 [5] was 0.118 µM (active) and the AC50 [6] was 0.235 µM (active). For the same compound, the AC50 [7] was 5.26 µM (active), the AC50 [8] was 0.0742 µM (active) and the IC50 [9] was 1.18 µM (active).
In the case of O=C(O)[C@@H](c1ccc(OCc2ccc3ccccc3n2)cc1)C1CCCC1, the outcome [1] is reported as “inactive”, the outcome [2] is reported as “inactive” and the outcome [3] is reported as “inactive”. The outcome [4] was “inactive”, the outcome [5] was “inactive” and the outcome [6] was “inactive”. For the same compound, the outcome [7] was “inactive”, the outcome [8] was “inactive” and the outcome [9] was “inactive”.
For CC(=O)OC[C@@H]1O[C@@H](n2ccc(=O)[nH]c2=O)[C@H](OC(C)=O)[C@@H]1OC(C)=O, the outcome [1] was “inactive”, the outcome [2] was “inactive” and the outcome [3] was “inactive”. For the same compound, the outcome [4] was “inactive”, the outcome [5] was “inactive” and the outcome [6] was “inactive”. For the same compound, the outcome [7] was “inactive”, the outcome [8] was “inactive” and the outcome [9] was “inactive”.
